Measurements taken from the supplement of paper PMC11732987, “Enantioselective OTUD7B fragment discovery through chemoproteomics screening and high-throughput optimisation” (Communications Chemistry, 2025).
Values without a mark were called inactive.

compound: ClCC(=O)NC(C1CC1)C1CC1; assay: log2 ratio of Biotin-Ahx-Ub-VS probe labelling (fragment/DMSO); higher = less target engagement (more negative = stronger competition), active = hit call of the paper (q ≤ 0.05, log2 ratio ≤ -1); details: compound concentration: 200 uM; treatment time: 3 h
Method: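 Competitive ABPP in HEK293T cell lysate. Lysates were treated with each chloroacetamide fragment at 200 µM for 3 h, then with Biotin-Ahx-Ub-VS (0.5 µM, 1 h), NeutrAvidin-enriched and analysed by diaPASEF LC-MS/MS. Protein LFQ was median-normalised; average log2 ratio is fragment/DMSO from an unpaired t-test (n=3 treated, n=44 DMSO). Hits: q ≤ 0.05, log2 ratio ≤ -1, unique peptides ≥ 2.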

UniProt Q6GQQ9, sequence (Q6GQQ9 whole entry): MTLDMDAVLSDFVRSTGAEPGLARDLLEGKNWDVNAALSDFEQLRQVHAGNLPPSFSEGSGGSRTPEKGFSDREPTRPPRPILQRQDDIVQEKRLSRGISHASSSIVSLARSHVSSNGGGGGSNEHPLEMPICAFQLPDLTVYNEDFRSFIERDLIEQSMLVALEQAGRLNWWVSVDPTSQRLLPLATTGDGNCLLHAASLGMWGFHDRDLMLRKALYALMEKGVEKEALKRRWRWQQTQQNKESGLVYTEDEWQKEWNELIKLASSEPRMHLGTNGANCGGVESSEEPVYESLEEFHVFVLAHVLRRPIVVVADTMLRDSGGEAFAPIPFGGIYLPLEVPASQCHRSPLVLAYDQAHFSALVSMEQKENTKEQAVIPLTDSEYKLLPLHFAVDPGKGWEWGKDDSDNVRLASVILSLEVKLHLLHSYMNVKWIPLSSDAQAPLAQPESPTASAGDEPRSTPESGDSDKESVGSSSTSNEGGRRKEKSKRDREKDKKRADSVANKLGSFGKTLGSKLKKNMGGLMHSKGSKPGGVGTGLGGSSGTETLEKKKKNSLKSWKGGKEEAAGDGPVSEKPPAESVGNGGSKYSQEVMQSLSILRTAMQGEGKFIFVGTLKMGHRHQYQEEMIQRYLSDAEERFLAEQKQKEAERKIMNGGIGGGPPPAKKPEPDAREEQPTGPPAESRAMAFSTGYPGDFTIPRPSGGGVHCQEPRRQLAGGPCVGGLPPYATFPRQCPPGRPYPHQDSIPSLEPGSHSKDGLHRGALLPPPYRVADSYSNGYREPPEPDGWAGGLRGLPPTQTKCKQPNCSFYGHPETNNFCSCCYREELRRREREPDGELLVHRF
UniProt P09936, sequence (P09936 whole entry, looked up): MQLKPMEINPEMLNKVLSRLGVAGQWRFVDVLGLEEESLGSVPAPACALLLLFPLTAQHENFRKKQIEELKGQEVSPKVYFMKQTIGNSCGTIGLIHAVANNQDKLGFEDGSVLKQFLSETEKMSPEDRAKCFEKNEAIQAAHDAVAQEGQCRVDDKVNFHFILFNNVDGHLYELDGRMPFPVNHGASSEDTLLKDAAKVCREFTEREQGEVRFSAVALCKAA
UniProt O00507, sequence (O00507 whole entry): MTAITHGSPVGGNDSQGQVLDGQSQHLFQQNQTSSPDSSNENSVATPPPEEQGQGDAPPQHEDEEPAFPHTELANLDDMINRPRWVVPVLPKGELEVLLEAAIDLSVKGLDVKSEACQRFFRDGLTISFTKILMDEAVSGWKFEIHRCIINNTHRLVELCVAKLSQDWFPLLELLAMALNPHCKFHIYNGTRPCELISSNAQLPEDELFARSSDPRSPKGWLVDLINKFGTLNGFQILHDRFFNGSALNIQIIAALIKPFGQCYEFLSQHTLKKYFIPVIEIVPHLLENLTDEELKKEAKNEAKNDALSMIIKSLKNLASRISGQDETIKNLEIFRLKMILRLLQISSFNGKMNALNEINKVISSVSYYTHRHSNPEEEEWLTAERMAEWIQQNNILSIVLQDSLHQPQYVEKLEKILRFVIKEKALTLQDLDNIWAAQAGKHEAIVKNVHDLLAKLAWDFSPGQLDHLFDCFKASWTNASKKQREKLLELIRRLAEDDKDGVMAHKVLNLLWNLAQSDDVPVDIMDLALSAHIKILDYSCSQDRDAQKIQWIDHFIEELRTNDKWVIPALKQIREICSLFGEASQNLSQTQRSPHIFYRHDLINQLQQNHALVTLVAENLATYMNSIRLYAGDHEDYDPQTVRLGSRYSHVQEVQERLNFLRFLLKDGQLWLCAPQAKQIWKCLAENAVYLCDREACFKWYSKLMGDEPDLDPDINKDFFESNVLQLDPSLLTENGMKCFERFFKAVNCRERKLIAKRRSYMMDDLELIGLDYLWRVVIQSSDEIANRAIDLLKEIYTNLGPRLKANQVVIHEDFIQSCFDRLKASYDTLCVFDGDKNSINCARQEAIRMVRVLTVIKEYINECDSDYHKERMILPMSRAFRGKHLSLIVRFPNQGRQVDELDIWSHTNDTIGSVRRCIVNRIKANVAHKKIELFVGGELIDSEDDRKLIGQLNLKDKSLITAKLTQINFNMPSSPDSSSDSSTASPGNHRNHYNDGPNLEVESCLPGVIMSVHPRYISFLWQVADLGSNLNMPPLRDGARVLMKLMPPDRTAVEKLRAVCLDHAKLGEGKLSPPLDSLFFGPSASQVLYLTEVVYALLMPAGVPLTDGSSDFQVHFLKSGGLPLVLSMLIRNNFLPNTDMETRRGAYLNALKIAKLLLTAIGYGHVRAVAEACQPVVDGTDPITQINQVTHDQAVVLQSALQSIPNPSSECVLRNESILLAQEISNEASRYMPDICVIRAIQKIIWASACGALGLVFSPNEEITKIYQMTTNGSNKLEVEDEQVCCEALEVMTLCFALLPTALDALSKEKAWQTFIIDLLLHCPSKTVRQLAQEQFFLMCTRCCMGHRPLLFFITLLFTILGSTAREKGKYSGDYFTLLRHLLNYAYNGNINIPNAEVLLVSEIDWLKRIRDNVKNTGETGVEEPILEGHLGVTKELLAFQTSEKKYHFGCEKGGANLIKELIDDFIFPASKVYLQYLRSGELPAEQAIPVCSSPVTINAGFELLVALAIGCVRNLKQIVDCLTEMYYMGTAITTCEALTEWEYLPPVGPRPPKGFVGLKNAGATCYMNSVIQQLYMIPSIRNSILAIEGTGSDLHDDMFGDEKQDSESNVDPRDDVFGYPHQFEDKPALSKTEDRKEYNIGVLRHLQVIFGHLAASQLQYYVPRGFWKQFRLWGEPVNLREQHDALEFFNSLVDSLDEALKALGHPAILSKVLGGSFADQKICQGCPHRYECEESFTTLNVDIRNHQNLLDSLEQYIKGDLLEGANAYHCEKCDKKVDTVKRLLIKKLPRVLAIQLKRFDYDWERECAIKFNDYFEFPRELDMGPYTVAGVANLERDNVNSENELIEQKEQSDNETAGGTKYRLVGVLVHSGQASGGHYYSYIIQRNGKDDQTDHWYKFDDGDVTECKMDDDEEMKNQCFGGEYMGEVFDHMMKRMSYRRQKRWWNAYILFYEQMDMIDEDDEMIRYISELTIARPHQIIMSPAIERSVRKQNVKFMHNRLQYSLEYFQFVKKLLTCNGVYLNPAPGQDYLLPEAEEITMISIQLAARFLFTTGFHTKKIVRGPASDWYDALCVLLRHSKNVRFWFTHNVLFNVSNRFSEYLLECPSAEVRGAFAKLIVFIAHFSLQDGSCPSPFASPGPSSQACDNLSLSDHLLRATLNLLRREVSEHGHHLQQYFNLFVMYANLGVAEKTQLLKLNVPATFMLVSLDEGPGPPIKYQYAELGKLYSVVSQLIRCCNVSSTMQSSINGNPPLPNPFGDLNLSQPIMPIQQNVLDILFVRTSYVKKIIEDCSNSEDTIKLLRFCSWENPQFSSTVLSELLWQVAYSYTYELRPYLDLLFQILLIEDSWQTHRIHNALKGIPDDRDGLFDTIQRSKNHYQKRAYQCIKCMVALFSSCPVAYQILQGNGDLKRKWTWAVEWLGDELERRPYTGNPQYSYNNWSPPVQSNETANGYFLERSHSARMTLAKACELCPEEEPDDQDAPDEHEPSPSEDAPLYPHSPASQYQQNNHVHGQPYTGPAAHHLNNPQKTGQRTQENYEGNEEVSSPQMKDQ
UniProt O00487, sequence (O00487 whole entry): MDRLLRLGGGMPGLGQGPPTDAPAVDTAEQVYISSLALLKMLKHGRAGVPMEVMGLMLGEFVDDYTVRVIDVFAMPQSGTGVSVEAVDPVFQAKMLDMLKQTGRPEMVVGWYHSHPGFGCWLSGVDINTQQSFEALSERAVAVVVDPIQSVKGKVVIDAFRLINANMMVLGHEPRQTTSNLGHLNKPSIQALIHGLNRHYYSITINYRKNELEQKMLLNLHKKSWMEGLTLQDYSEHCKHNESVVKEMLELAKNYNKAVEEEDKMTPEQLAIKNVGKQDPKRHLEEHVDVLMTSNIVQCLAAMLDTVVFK
UniProt P54252, sequence (P54252 whole entry): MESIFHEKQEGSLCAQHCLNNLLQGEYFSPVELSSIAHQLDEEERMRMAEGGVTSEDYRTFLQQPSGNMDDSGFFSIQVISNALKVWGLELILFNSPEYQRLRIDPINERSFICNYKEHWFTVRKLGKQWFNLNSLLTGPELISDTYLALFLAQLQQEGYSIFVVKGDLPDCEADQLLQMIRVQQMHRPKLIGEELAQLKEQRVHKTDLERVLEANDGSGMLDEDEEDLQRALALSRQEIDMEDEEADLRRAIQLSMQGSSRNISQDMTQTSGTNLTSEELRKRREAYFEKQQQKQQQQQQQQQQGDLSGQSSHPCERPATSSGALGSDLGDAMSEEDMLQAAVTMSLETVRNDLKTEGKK
UniProt Q92905, sequence (Q92905 whole entry, looked up): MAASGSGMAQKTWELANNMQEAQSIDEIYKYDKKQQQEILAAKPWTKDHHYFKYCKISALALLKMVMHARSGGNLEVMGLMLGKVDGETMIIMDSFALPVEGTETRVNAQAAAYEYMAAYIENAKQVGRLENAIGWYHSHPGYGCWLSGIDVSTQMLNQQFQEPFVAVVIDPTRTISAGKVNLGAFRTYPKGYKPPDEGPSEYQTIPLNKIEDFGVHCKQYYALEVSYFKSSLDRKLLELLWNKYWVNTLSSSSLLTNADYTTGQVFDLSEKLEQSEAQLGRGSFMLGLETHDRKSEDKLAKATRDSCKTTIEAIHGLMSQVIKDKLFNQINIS
UniProt Q5VVQ6, sequence (Q5VVQ6 whole entry): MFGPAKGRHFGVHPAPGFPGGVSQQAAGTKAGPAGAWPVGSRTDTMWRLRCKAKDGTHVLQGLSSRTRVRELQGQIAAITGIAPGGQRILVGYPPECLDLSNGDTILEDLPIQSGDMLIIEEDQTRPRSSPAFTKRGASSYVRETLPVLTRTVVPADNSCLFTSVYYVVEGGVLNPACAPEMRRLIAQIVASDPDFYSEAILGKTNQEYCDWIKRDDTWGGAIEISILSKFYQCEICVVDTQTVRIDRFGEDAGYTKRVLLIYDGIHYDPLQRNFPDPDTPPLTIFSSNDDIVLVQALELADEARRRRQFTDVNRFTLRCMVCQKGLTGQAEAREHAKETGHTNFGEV

| Target | log2 ratio of Biotin-Ahx-Ub-VS probe labelling |
| --- | --- |
| USP10 (UniProt Q14694) | -0.045 |
| OTUD6B (UniProt Q8N6M0) | -0.29 |
| ATXN3 (UniProt P54252) | 0.0786 |
| USP36 (UniProt Q9P275) | -0.148 |
| UCHL1 (UniProt P09936) | -1.28 (active) |
| USP34 (UniProt Q70CQ2) | -0.194 |
| OTUB1 (UniProt Q96FW1) | 0.0718 |
| PSMD7 (UniProt P51665) | -0.0309 |
| USP9X (UniProt Q93008) | -0.125 |
| USP48 (UniProt Q86UV5) | 0.01 |
| COPS5 (UniProt Q92905) | -0.232 |
| FAM105A (UniProt Q9NUU6) | -0.0106 |
| UniProt Q8TE49 | -0.531 |
| USP24 (UniProt Q9UPU5) | -0.346 |
| UCHL3 (UniProt P15374) | 0.117 |
| UCHL5 (UniProt Q9Y5K5) | -0.00772 |
| USP19 (UniProt O94966) | -0.198 |
| OTUD5 (UniProt Q96G74) | -0.0756 |
| UniProt P51784 | -0.304 |
| YOD1 (UniProt Q5VVQ6) | -0.0299 |

| Target | log2 ratio of Biotin-Ahx-Ub-VS probe labelling |
| --- | --- |
| EIF3F (UniProt O00303) | -0.0875 |
| USP46 (UniProt P62068) | 0.045 |
| USP16 (UniProt Q9Y5T5) | -0.253 |
| USP42 (UniProt Q9H9J4) | -0.0349 |
| USP22 (UniProt Q9UPT9) | -0.16 |
| OTUD7B (UniProt Q6GQQ9) | -1.44 (active) |
| VCPIP1 (UniProt Q96JH7) | -0.276 |
| OTUD4 (UniProt Q01804) | -0.457 |
| USP7 (UniProt Q93009) | -0.307 |
| USP4 (UniProt Q13107) | -0.162 |
| USP15 (UniProt Q9Y4E8) | -0.268 |
| USP47 (UniProt Q96K76) | -0.205 |
| USP54 (UniProt Q70EL1) | -0.749 |
| ALG13 (UniProt Q9NP73) | 0.189 |
| UniProt O00487 | -0.179 |
| UniProt Q5T2D3 | -0.0205 |
| USP5 (UniProt P45974) | -0.319 |
| UniProt Q9P2H5 | -0.0753 |
| UniProt O00507 | -0.0912 |
| USP8 (UniProt P40818) | -0.0528 |
